# Source: PubChem BioAssay
# VCAM1 TNFa pot: TNF alpha stimulated VCAM1 expression potentiation; HUVEC TNFa-stimulated VCAM-1 immunofluorescence, high-content imaging; scaled per plate to unstimulated/TNFa-only wells; activation, % at 2 µM; 0.19% of 93,000 active; AID 808;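 active = activation above the screen mean plus 3 SD, with well images confirming the hit on visual review, cut at about 28% in these data, passing the limit was not always enough; inconclusive = activation above that limit but images do not confirm it; inactive = activation not above that limit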;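 also: signal is the number of cytoplasmic VCAM-1 stained grains per positive cell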
# VCAM1 pot conf: enhancers of VCAM1 induction in HUVEC – imaging, triplicate retest, confirmation; AID 1034; 230 tested, under 10 active; activation, % at 2 µM; shares compounds with VCAM1 TNFa pot; HUVEC TNFa-stimulated VCAM-1 immunofluorescence imaging;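 active = activation above 30% in triplicate retests at 2 µM, then confirmed by visual review of the well images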
# A number is an active result; i = inactive; ? = inconclusive. The full list was thinned out, with hits kept by preference.
SMILES,VCAM1 TNFa pot,others
O=C(NCc1cccnc1)c1ccc(COc2cccc3ccccc23)o1,i,
c1ccc(-n2ncc3c(NCc4ccco4)ncnc32)cc1,i,
CCOC(=O)c1c(C)cccc1OCC(N)=O,i,
CC1(CC(=O)O)C(=O)N=C2C=CC=CN21 (configuration not stated),i,
COc1ccccc1C(=O)NCc1ccccc1,i,
CC(=O)c1ccc(C(C)(C)c2ccc(C(C)=O)s2)s1,i,
O=C(CCCSc1nc2ccccc2s1)NC1=NCCS1,i,
CCOc1ccc(N2C(=O)CSC2c2ccncc2)cc1 (configuration not stated),i,
COc1ccc(-c2c[n+]3c4n2CCCCC4=C(c2ccccc2)C3)cc1,i,
Cc1ccc(NCc2nnc(SCC(=O)N(Cc3ccccc3)C(C)(C)C)o2)c(C)c1,i,
CCOC(=O)CNC(=O)CNC(=O)Cn1ccc2ccccc2c1=O,i,
O=C(Oc1csc(=S)n1C(=O)c1ccccc1)c1ccccc1,i,
CC(C)(C)C(=O)/C(=C\c1cccc([N+](=O)[O-])c1)n1cncn1,i,
CCCc1ccc(-c2cc(NC(=O)CSc3n[nH]c(N)n3)n(-c3ccccc3)n2)cc1,i,
COC(=O)C1=C(C(=O)OC)SC(=C2C(=S)C(C)(C)N(C(=O)CC(C)C)c3ccccc32)S1,i,
O=C1Nc2ccc(F)cc2C12SCCS2,i,
COC(=O)C1=C(O)C(C(=O)OC)C(c2ccc(C)cc2)C(C#N)(C#N)C1c1ccc(C)cc1 (configuration not stated),i,
CCOc1ccc(S(=O)(=O)N(CC(=O)N/N=C/c2cccs2)c2ccc(C)cc2)cc1,i,
Cc1ccc(OCc2ccoc2C(=O)O)cc1C,i,
Nc1sccc1C(=O)c1ccccc1,66,VCAM1 pot conf=i
CSC1=C(C#N)C(c2ccc(C)s2)CC(=O)N1 (configuration not stated),i,
Nn1c(SCC(=O)N2CCOCC2)nnc1-c1ccco1,i,
CCCCP(=O)(CCCC)Cc1ccccc1O,i,
Cc1ccc(CCN2CC(C(=O)NCCCOC(C)C)CC2=O)cc1 (configuration not stated),i,
CCN(C(=O)CSc1nc2ccccc2n1CCc1ccccc1)C1CCS(=O)(=O)C1 (configuration not stated),i,
SMILES,VCAM1 TNFa pot,others
COc1ccc(/C=N\NS(=O)(=O)c2ccc(Cl)cc2)cc1COc1ccccc1[N+](=O)[O-],i,
CCN(c1ccccc1)S(=O)(=O)c1ccc(F)cc1C,i,
COc1ccc(/C=N/n2c(-c3ccco3)nc3ccccc3c2=O)cc1,i,
O=C(Cn1c(=O)sc2ccccc21)Nc1ccc(S(=O)(=O)N2CCCCC2)cc1,i,
O=C(Cn1c(=O)oc2ccccc21)NCc1ccco1,i,
Cc1ccc(N(C)C(=O)N2CCN(S(=O)(=O)c3ccc(C)c(C)c3)CC2)cc1,i,
CCCCCCNC(=O)CC(c1ccccc1)c1cc(Br)ccc1O (configuration not stated),i,
COc1ccccc1N1CCN(C(=O)CSc2ccc3c(C)cc(C)nc3n2)CC1,i,
O=C(O)c1cn(C2CC2)c2cc(N3CCOCC3)c(F)cc2c1=O,i,
COc1ccc2c(c1OC)C(=O)OC2Nc1ccccn1 (configuration not stated),53.6,VCAM1 pot conf=i
CCOC(=O)N1CCN(CC(=O)Nc2ccc(C)c(Br)c2)CC1,i,
CCOC(=O)COc1ccc(S(=O)(=O)NCCC2=CCCCC2)cc1,48,VCAM1 pot conf=i
CN(C)CCCN1C(=O)CSC1c1ccccc1 (configuration not stated),i,
CC1(C)Cc2ccccc2C(=NCCCCCC(=O)O)N1,i,
CC1CN(C(NC(=O)C(C)(C)C)C(Cl)(Cl)Cl)CC(C)O1 (configuration not stated),i,
CCc1nc(C)cn1S(=O)(=O)c1cc(C)c(OC)c(C)c1C,i,
CC(C)(C)C(=O)COC(=O)CNC(=O)c1ccc(Oc2ccccc2)cc1,i,
CCOC(=O)Nc1ccc2c(c1)OCO2,i,
NC(=O)C1(N2CCCCC2)CCN(S(=O)(=O)c2cc(Cl)ccc2Cl)CC1,i,
O=C(Nc1cc(Cl)cc(Cl)c1)C1CCC(=O)N1Cc1ccccc1Cl (configuration not stated),i,
O=C(CCCCCN1C(=O)c2ccccc2C1=O)Nc1nccs1,i,
Nc1cc(-c2ccccc2)nn1Cc1ccc(Cl)cc1,i,
Oc1ccc(-n2cnnn2)cc1,i,
Cc1ccc(-n2c(SCc3cc(=O)n4ccsc4n3)nnc2-c2cccnc2)c(C)c1,i,
O=[N+]([O-])c1ccc(NCCNc2ccc(Cl)nn2)cc1,i,
SMILES,VCAM1 TNFa pot,others
COc1ccc(N2C(=O)CC(N3CCN(S(=O)(=O)c4c(F)cccc4F)CC3)C2=O)cc1OC (configuration not stated),57,VCAM1 pot conf=i
COc1ccc(/C=N/N=C2/NC(=O)C(c3ccccc3)(c3ccccc3)S2)cc1,i,
CC1=C([N+](=O)[O-])C(c2cccc(Br)c2)C2=C(N1)c1ccccc1C2=O (configuration not stated),i,
C/C(=N\NC(=O)Cc1cccn1C)c1ccc2ccccc2c1,?,VCAM1 pot conf=i
O=C(O)c1cc2ccc3ccccc3c2oc1=O,i,
Cc1c2cccn2cc[n+]1C,i,
Cc1onc(-c2ccccc2Cl)c1C(=O)Nc1sc2c(c1C(N)=O)CCC(C)C2 (configuration not stated),i,
N#Cc1cnn(-c2ccccc2)c1N,i,
O=C(N1CCOCC1)N1CCN(S(=O)(=O)N2CCOCC2)CC1,i,
CCOC(=O)C1=C(c2cccc(F)c2)NC(=S)NC1C (configuration not stated),i,
CCNc1nc(NC(C)C)nc(Oc2ccc(OCCOc3ccc(C)cc3)nn2)n1,38.4,VCAM1 pot conf=i
CCOc1ccc(S(=O)(=O)NCCC(=O)NCc2ccco2)cc1,i,
CN(C)C(CNc1nnnn1-c1ccccc1)c1ccco1 (configuration not stated),?,VCAM1 pot conf=i
CC(C)(C)NS(=O)(=O)c1ccc(CCC(=O)N2CCCCC2)cc1,i,
O=C1CSC(c2ccccn2)N1c1ccccc1 (configuration not stated),34,VCAM1 pot conf=i
O=C(CCSc1nnc(-c2ccco2)o1)Nc1ccccc1,44,VCAM1 pot conf=i
CCOC(=O)C1CCN(C(=O)C2CCN(c3nc4ccc(OC)cc4s3)CC2)CC1,114,VCAM1 pot conf=i
CCCCCCc1cc2cc(C(=O)NCc3ccccc3)c(=N)oc2cc1O,51,VCAM1 pot conf=i
CC(=O)NC(Cc1ccccc1)C(=O)N1CCN(C(=O)c2cccs2)CC1 (configuration not stated),i,
CCOC(=O)c1cccc(NC(=O)C(C)N2C(=O)c3ccccc3C2=O)c1 (configuration not stated),36.2,VCAM1 pot conf=i
CCOc1ccccc1N1CCN(C(=O)c2cccc(-c3ccc(O)cc3)c2)CC1,i,
CCOC(=O)c1ccc(NC(=O)CSc2nnc(COc3ccccc3)n2C)cc1,i,
COC(=O)CSc1nnc(C)n1-c1cccc(C#N)c1,i,
O=C(CCNS(=O)(=O)c1ccc(Cl)cc1)N1CCC2(O)CCCCC2C1 (configuration not stated),i,
Cc1c(NC(=O)C(C)Sc2n[nH]c(N)n2)c(=O)n(-c2ccccc2)n1C (configuration not stated),i,
SMILES,VCAM1 TNFa pot,others
CCOC(=O)C(CCCOc1ccc(C(C)CC)cc1)C(=O)OCC (configuration not stated),i,
O=C(COC(=O)c1cc(S(=O)(=O)N2CCOCC2)c(Cl)cc1Cl)Nc1ncc(C(F)(F)F)cc1Cl,i,
CC(C)(C)n1[nH]c2c3c(ccc2c1=O)C(=O)c1ccccc1C3=O,37.0,VCAM1 pot conf=i
CC(C)(C)C(=O)Nc1ccccc1N1CCN(C(=O)c2ccc(Cl)cc2)CC1,i,
CCCCOC(=O)n1c(SCC(=O)N(C)C)nc2ccccc21,i,
CCOC(=O)N1CCC(NC(=O)c2cc(S(=O)(=O)N3CCCC3)cn2C)CC1,43,VCAM1 pot conf=i
